{"source": "PubChem BioAssay AID504891", "about": "(National Center for Advancing Translational Sciences (NCATS), 2011)", "note": "About 35 (0.009%) of roughly 390,000 compounds were called active. Not shown: some 6% with an inconclusive outcome. Only a selection was taken, and actives are over-represented in it overall. Values without a mark were called inactive. The call rests on the fitted dose curve; in most records, active means well fitted inhibition curve with a large enough effect in the polarisation, with a control signal flat (not every such curve was filed as active); inconclusive means small, poorly fitted or top-dose-only effect, or effect the other way, or a change in a side signal; inactive means no such curve, though single readings can be large or run the other way; the % refers to the polarisation."}
{"biological_target": "Peptidyl-prolyl cis-trans isomerase NIMA-interacting 1 (Homo sapiens) (UniProt Q13526)", "sequence (Q13526 whole entry, looked up)": "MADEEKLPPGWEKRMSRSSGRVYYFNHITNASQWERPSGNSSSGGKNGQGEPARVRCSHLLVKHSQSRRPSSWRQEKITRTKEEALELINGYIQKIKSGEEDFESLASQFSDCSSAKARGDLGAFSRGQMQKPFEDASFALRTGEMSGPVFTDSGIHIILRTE", "assay": "qHTS Assay to Find Inhibitors of Pin1", "details": "Pin1 FP peptide displacement, HiFluor488, 10 min; series mostly up to 115 µM; activity, negative = inhibition: at the top concentration", "text": "NIH Molecular Libraries Probe Production Network [MLPCN]\nNIH Chemical Genomics Center [NCGC]\nThe unique chemical properties of Pro allow for the adoption of two completely distinct amide bond conformations (cis and trans). Peptidyl-prolyl cis/trans isomerases (PPIases) are evolutionary conserved enzymes that catalyze cis/trans isomerization of peptidyl-prolyl peptide bonds. Distinct from all other PPIases such as cyclophilins and FK506-binding proteins (FKBPs), Pin1 binds a subset of phos.Ser/Thr-Pro-containing proteins using its protein-targeting WW domain and isomerizes only specific phos.Ser/Thr-Pro bonds, which cannot be effectively catalyzed by other known PPIases.\nPin1-catalyzed conformational regulation can control a spectrum of activities of many key regulators in diverse cellular processes such as cell growth, genotoxic and other stress responses, immune response, germ cell development, neuronal differentiation and survival. Pin1 has emerged as a novel molecular timer that modulates its multiple targets at various steps of a given cellular process to synergistically control the amplitude and duration of a cellular response or process. Importantly, Pin1 is tightly regulated by multiple levels and its deregulation has an important role in a growing number of pathological conditions, including cancer, Alzheimer's disease, aging, asthma and microbial infection, providing a potentially new therapeutic option.\nThe goal of this screen is to find small-molecule inhibitors of Pin1 using a fluorescence polarization competition assay. A HiFluor-488-labeled peptide binds to the active site of Pin1 and can be displaced by compounds. Compounds were screened as a concentration-titration series that ranged from 57 uM to 0.7 nM.\nNCGC Assay Protocol Summary:\nPin1 (0.6 uM) was dispensed into black, solid 1536-well plates at 2 uL/well in 10 mM HEPES (pH 7.5), 10 mM NaCl, 0.01% Tween20, 1 mM DTT, and 1% glycerol. Then, 23 nL of compounds or DMSO were delivered to each well using a pin tool. Two uL of Pin1-1b-HiFluor488 peptide (10 mM HEPES (pH 7.5), 10 mM NaCl, 0.01% Tween20, 1 mM DTT, and 1% glycerol, 0.02 uM Pin1-1b-HiFluor488) was then dispensed, and plates were incubated at room temperature for 10 min. The plates were measured on a ViewLux plate reader for fluorescence polarization signal using a 480/20 nM nm excitation filter and 540/25 nM nm S and P emission filters with a 20 second exposure. The %Activity was determined from the corrected fluorescence polarization values. Unlabeled Pin1-1c peptide was used as a control (3.5 mM two-fold serial; 20 uM final concentration) along with a 1x (0.3 uM) and 0x (no-enzyme) Pin1 enzyme control to normalize %Activity of identified inhibitors; 0x enzyme values corresponded to 100%Activity (full inhibition), while 1x Pin1 enzyme values were used to normalize 0%Activity (no inhibition).\nConcentration-response curves were fitted to the signals arising from the resulting fluorescence polarization. The concentration-effect curves were then classified based on curve quality (r2), response magnitude and degree of measured activity, and compounds were subsequently categorized based on their curve class.\nKeywords: Peptidyl prolyl isomerase, Pin1, fluorescence polarization, MLSMR, MLPCN, NIH Roadmap, qHTS, NCGC"}
{"smiles": "Cc1cc2n(n1)C(c1cc(C(C)(C)C)c(O)cc1O)Nc1ccccc1-2", "note": "(stereo not drawn)", "activity, negative = inhibition": "5.72%"}
{"smiles": "CC1CCC2(CC1)N=C(c1ccccc1)C(=O)N2CC(=O)Nc1ccc(F)c(Cl)c1", "note": "(stereo not drawn)", "activity, negative = inhibition": "1.13%"}
{"smiles": "COc1ccc(Cn2cc(C(=O)c3ccc(C)cc3)c(=O)c3cc(OC)c(OC)cc32)cc1", "activity, negative = inhibition": "8.62%"}
{"smiles": "Cc1ccc(Cn2ncc3c4sc(C)cc4n(C)c3c2=O)c(C)c1", "activity, negative = inhibition": "2.78%"}
{"smiles": "COc1ccc(CC(=O)N2CC(=O)Nc3ccc(Br)cc3C2c2ccc(F)cc2)cc1OC", "note": "(stereo not drawn)", "activity, negative = inhibition": "-0.0112%"}
{"smiles": "CCN(CC)/[N+]([O-])=N/Oc1cc(O/[N+]([O-])=N/N2CCCC2CO)c([N+](=O)[O-])cc1[N+](=O)[O-]", "note": "(stereo not drawn)", "activity, negative = inhibition": "-3.49%"}
{"smiles": "CC(Nc1ncnc2ccc(-c3ccc4c(c3)OCO4)cc12)c1ccco1", "note": "(stereo not drawn)", "activity, negative = inhibition": "14.7%"}
{"smiles": "CC1CCCN(S(=O)(=O)c2ccc3[nH]c(=O)cc(C(=O)NCCc4ccc(Cl)cc4)c3c2)C1", "note": "(stereo not drawn)", "activity, negative = inhibition": "-5.21%"}
{"smiles": "O=[S+]([O-])(c1ccc(OC(F)(F)F)cc1)N1CCN([S+](=O)([O-])c2ccc3c(c2)OCCO3)CC1", "activity, negative = inhibition": "0.0725%"}
{"smiles": "COc1cccc(NC(=O)c2ccc3nc(CCc4ccccc4)oc3c2)c1", "activity, negative = inhibition": "14.7%"}
{"smiles": "COc1ccc(C2Nc3ccccc3C(=O)N2Cc2ccc(Cl)cc2)cc1COc1ccc(NC(C)=O)cc1", "note": "(stereo not drawn)", "activity, negative = inhibition": "7.36%"}
{"smiles": "Cc1cccc(S(=O)(=O)c2cn(Cc3ccccc3)c3cc(N4CCOCC4)c(F)cc3c2=O)c1", "activity, negative = inhibition": "9.72%"}
{"smiles": "Oc1ccc(Br)cc1C1C=C(c2ccc3c(c2)OCO3)NC(c2ccc(Cl)cc2)N1", "note": "(stereo not drawn)", "activity, negative = inhibition": "52.8%"}
{"smiles": "COc1cccc(OC2=NS(=O)(=O)c3ccccc32)c1", "activity, negative = inhibition": "25% [at 163 µM]"}
{"smiles": "N#Cc1nc(Nc2cccc(Cl)c2)nc(NC2CCCC2)n1", "activity, negative = inhibition": "1.36%"}
{"smiles": "N#CN1CCC(NS(=O)(=O)c2cccc(F)c2)C1", "note": "(stereo not drawn)", "activity, negative = inhibition": "-0.967%"}
{"smiles": "CCOc1ccccc1CNC(=O)c1ccc2c(c1)nc1n2CCC(C)C1", "note": "(stereo not drawn)", "activity, negative = inhibition": "-1.31%"}
{"smiles": "C#CCOc1ccc(C2CC(=O)Nc3c2c(C)nn3-c2nc(C)cc(C)n2)cc1", "note": "(stereo not drawn)", "activity, negative = inhibition": "-7.62%"}
{"smiles": "CCCCn1c(=O)c2oc3ccccc3c2n(CC(=O)Nc2ccccc2OC)c1=O", "activity, negative = inhibition": "-1.59%"}
{"smiles": "Cc1ccc(-c2nc3ccccn3c2Nc2c(C)cccc2C)o1", "activity, negative = inhibition": "-3.86%"}
{"smiles": "CCOC(=O)N1CCc2c(sc3c2c(=O)n(Cc2ccccc2)c(=O)n3CC(=O)Nc2cccc(C)c2)C1", "activity, negative = inhibition": "16.1%"}
{"smiles": "CCCN1CCC(=O)N(C(CSc2ccc(OC)cc2)Cc2ccccc2)CC1", "note": "(stereo not drawn)", "activity, negative = inhibition": "-9.3%"}
{"smiles": "O=C(NC1CC(=O)N(c2ccc(F)cc2)C1)c1ccc(S(=O)(=O)N2CCCC2)cc1", "note": "(stereo not drawn)", "activity, negative = inhibition": "-9.06%"}
{"smiles": "Cc1ccc(S(=O)(=O)N2CCN(c3nc(-n4cnc5ccccc54)nc4ccccc34)CC2)cc1", "activity, negative = inhibition": "-7.59%"}
{"smiles": "COc1cccc(C(=O)N(Cc2cccc(Cl)c2)Cc2ccco2)c1", "activity, negative = inhibition": "-2.34%"}
{"smiles": "Cc1c(-c2cccc(NC(=O)C(C)(C)C)c2)nc2ncccn12", "activity, negative = inhibition": "4.16%"}
{"smiles": "CCCCS(=O)(=O)c1oc(-c2cccs2)nc1S(=O)(=O)c1ccccc1", "activity, negative = inhibition": "14.3%"}
{"smiles": "CCOC(=O)c1cccc(NC(=O)Cn2cnc3nc4c(cc3c2=O)CCCC4)c1", "activity, negative = inhibition": "-0.357%"}
{"smiles": "O=C(NCC1CC1)C1(C(F)(F)F)C/C(=C\\CCO)CCCO1", "note": "(stereo not drawn)", "activity, negative = inhibition": "3.33%"}
{"smiles": "CCOC(=O)c1c(N)n(-c2cccc(C)c2C)c2nc3ccccc3nc12", "activity, negative = inhibition": "2.25%"}
{"smiles": "COc1ccc(C2Nc3ccccc3C(=O)N2Cc2ccccc2)cc1COc1ccc(C(N)=O)cc1", "note": "(stereo not drawn)", "activity, negative = inhibition": "29.2%"}
{"smiles": "COCCNS(=O)(=O)c1cc(-c2nn3c(C)nnc3c3ccccc23)ccc1C", "activity, negative = inhibition": "-2.33%"}
{"smiles": "COC(=O)c1ccccc1NC(=O)c1ccc(C#N)cc1", "activity, negative = inhibition": "5.67%"}
{"smiles": "COc1cc(OC)cc(C(=O)Nc2cc3nn(-c4ccccc4)nc3cc2Cl)c1", "activity, negative = inhibition": "1.15%"}
{"smiles": "CCN(CC)S(=O)(=O)c1ccc2c(c1)N(CC(=O)NCc1ccccc1)C(=O)CS2", "activity, negative = inhibition": "-0.42%"}
{"smiles": "O=C(CNC(=O)c1ccc(Cl)c(C(F)(F)F)c1)OC(C(=O)Nc1cc(C(F)(F)F)ccc1Cl)c1ccccc1", "note": "(stereo not drawn)", "activity, negative = inhibition": "-2.44%"}
{"smiles": "Cc1ccc2[nH]c3c(=O)n(CC(=O)NC(C)C)ncc3c2c1", "activity, negative = inhibition": "5.47%"}
{"smiles": "COc1ccc(C2Nc3ccccc3C(=O)N2Cc2ccc(CNC(=O)CO)cc2)cc1COc1ccc(NC(C)=O)cc1", "note": "(stereo not drawn)", "activity, negative = inhibition": "21.7%"}
{"smiles": "Cc1cccc2c1-c1sc(C(=O)Nc3ccc(F)cc3F)cc1CO2", "activity, negative = inhibition": "-0.856%"}
{"smiles": "COc1ccc(C2=Nn3c(nnc3-c3ccccc3O)SC2)cc1", "activity, negative = inhibition": "9.34%"}
{"smiles": "COc1ccc(Cl)cc1NC(=O)CSc1nc2ccccc2c2nc(-c3ccccc3)nn12", "activity, negative = inhibition": "-6.43%"}
{"smiles": "CCOc1ccccc1NC(=O)Cn1c(=O)n(-c2cccc(C)c2)c(=O)c2c1c1cc(OC)ccc1n2C", "activity, negative = inhibition": "-2.84%"}
{"smiles": "C=C1CCN(Cc2ccc(OC)cc2)S(=O)(=O)c2ccccc21", "activity, negative = inhibition": "-0.748%"}
{"smiles": "COc1ccc(OC)c(NC(=O)CSc2nc3ccccc3nc2N2CCCCC2)c1", "activity, negative = inhibition": "32.3%"}
{"smiles": "COCCNC(=O)CSc1nc(-c2ccccc2)[nH]c1-c1ccc(C)cc1", "activity, negative = inhibition": "1.52%"}
{"smiles": "Cc1cc(C)n2ncc(C(=O)N3CCCC3)c2n1", "activity, negative = inhibition": "-11.3%"}
{"smiles": "NC(=O)C1CCN(c2cc(-c3ccc4c(c3)OCCCO4)ncn2)CC1", "activity, negative = inhibition": "0.493%"}
{"smiles": "O=C1CCCC2=C1[C@@]1(CCC(c3ccccc3)C1)N=C(Nc1nc3ccccc3o1)N2", "note": "(stereo partly drawn)", "activity, negative = inhibition": "inactive"}
{"smiles": "COc1ccc(C2/C=C\\CN(C(=O)c3ccc(C)cc3)C(Cc3ccccc3)C(=O)N2Cc2ccc(F)cc2)cc1", "note": "(stereo not drawn)", "activity, negative = inhibition": "8.96%"}
{"smiles": "CCc1cccc(C)c1NS(=O)(=O)c1ccc(-c2cc(C)no2)s1", "activity, negative = inhibition": "12.7%"}
{"smiles": "COc1ccc(-c2onc(C)c2C)cc1S(=O)(=O)NCc1cccs1", "activity, negative = inhibition": "-1.97%"}
{"smiles": "CC(C)(C)NS(=O)(=O)c1cccc(Nc2nn3c(=O)c4ccccc4nc3s2)c1", "activity, negative = inhibition": "102%"}
{"smiles": "COc1cc(C(=O)N2CCN(c3ccc(Nc4ccc(C)cc4)nn3)CC2)cc(OC)c1OC", "activity, negative = inhibition": "10.4%"}
